Test results: PMC11006913

Assays:
Experiment in all cases: PBM; 200 nM protein, PBS
Conditions in all cases: dsDNA, one strand shown
HESX1 [1] = molecular target: HESX1 (Homo sapiens, UniProt Q9UBX0 95-180, R165K)
SHOX [2] = molecular target: SHOX (Homo sapiens, UniProt O15266 103-189)
ALX4 = ALX4 (Homo sapiens, UniProt Q9H161 200-286, Q225E)
HESX1 [3] = molecular target: HESX1 (Homo sapiens, UniProt Q9UBX0 95-180)
MSX2 = MSX2 (Homo sapiens, UniProt P35548 130-214, R199I)
ALX1 [4] = molecular target: ALX1 (Homo sapiens, UniProt Q15699 118-204, L144V)
Chain of ALX1 (Homo sapiens, UniProt Q15699 118-204, L144V) (Q15699 118-204 L144V): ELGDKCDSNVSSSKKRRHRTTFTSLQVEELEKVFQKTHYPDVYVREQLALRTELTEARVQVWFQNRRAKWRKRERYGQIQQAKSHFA

ALX3 [5] = molecular target: ALX3 (Homo sapiens, UniProt O95076 139-225, N203Q)
Chain of ALX3 (Homo sapiens, UniProt O95076 139-225, N203Q) (O95076 139-225 N203Q): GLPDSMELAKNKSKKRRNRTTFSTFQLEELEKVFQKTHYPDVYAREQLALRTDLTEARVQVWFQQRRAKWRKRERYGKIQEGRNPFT

SHOX [6] = molecular target: SHOX (Homo sapiens, UniProt O15266 103-189, R173C)
Chain of SHOX (Homo sapiens, UniProt O15266 103-189, R173C) (O15266 103-189 R173C): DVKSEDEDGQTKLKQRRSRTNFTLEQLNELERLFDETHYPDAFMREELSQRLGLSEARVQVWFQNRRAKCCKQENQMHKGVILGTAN

ALX1 [7] = molecular target: ALX1 (Homo sapiens, UniProt Q15699 118-204, L144R)
Chain of ALX1 (Homo sapiens, UniProt Q15699 118-204, L144R) (Q15699 118-204 L144R): as the sequence (Q15699 118-204 L144V) above, with V27R counted along it

ALX3 [8] = molecular target: ALX3 (Homo sapiens, UniProt O95076 139-225)
Chain of ALX3 (Homo sapiens, UniProt O95076 139-225) (O95076 139-225): as the sequence (O95076 139-225 N203Q) above, with Q65N counted along it

PROP1 [9] = molecular target: PROP1 (Homo sapiens, UniProt O75360 56-141)
Chain of PROP1 (Homo sapiens, UniProt O75360 56-141) (O75360 56-141): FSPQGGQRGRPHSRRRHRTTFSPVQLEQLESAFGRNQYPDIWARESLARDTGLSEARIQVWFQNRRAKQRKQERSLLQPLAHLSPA

HESX1 [10] = molecular target: HESX1 (Homo sapiens, UniProt Q9UBX0 95-180, R109Q)
Chain of HESX1 (Homo sapiens, UniProt Q9UBX0 95-180, R109Q) (Q9UBX0 95-180 R109Q): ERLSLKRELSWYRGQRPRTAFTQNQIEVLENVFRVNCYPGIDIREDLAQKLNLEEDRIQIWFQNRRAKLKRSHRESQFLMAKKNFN

PROP1 [11] = molecular target: PROP1 (Homo sapiens, UniProt O75360 56-141, R99H)
Chain of PROP1 (Homo sapiens, UniProt O75360 56-141, R99H) (O75360 56-141 R99H): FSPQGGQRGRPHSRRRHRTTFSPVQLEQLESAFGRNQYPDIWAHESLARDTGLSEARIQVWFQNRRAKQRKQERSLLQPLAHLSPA

ALX3 [12] = molecular target: ALX3 (Homo sapiens, UniProt O95076 139-225, L168Q)
Chain of ALX3 (Homo sapiens, UniProt O95076 139-225, L168Q) (O95076 139-225 L168Q): as the sequence (O95076 139-225 N203Q) above, with L30Q, Q65N counted along it

HESX1 [13] = molecular target: HESX1 (Homo sapiens, UniProt Q9UBX0 95-180, P111T)
Chain of HESX1 (Homo sapiens, UniProt Q9UBX0 95-180, P111T) (Q9UBX0 95-180 P111T): as the sequence (Q9UBX0 95-180 R109Q) above, with Q15R, P17T counted along it

ALX3 [14] = molecular target: ALX3 (Homo sapiens, UniProt O95076 139-225, L168V)
Chain of ALX3 (Homo sapiens, UniProt O95076 139-225, L168V) (O95076 139-225 L168V): as the sequence (O95076 139-225 N203Q) above, with L30V, Q65N counted along it

PROP1 [15] = molecular target: PROP1 (Homo sapiens, UniProt O75360 56-141, F88S)
Chain of PROP1 (Homo sapiens, UniProt O75360 56-141, F88S) (O75360 56-141 F88S): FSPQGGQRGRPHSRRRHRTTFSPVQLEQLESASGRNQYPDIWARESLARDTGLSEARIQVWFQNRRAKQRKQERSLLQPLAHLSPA

HESX1 [16] = molecular target: HESX1 (Homo sapiens, UniProt Q9UBX0 95-180, F115L)
Chain of HESX1 (Homo sapiens, UniProt Q9UBX0 95-180, F115L) (Q9UBX0 95-180 F115L): as the sequence (Q9UBX0 95-180 R109Q) above, with Q15R, F21L counted along it

ALX1 [17] = molecular target: ALX1 (Homo sapiens, UniProt Q15699 118-204)
Chain of ALX1 (Homo sapiens, UniProt Q15699 118-204) (Q15699 118-204): as the sequence (Q15699 118-204 L144V) above, with V27L counted along it

ALX3 [18] = molecular target: ALX3 (Homo sapiens, UniProt O95076 139-225, N203S)
Chain of ALX3 (Homo sapiens, UniProt O95076 139-225, N203S) (O95076 139-225 N203S): as the sequence (O95076 139-225 N203Q) above, with Q65S counted along it

Chain of ALX4 (Q9H161 200-286 Q225E): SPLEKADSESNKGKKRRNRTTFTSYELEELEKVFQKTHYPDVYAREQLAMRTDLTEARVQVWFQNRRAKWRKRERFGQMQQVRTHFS
Chain of SHOX (Homo sapiens, UniProt O15266 103-189) (O15266 103-189): as the sequence (O15266 103-189 R173C) above, with C71R counted along it
Chain of MSX2 (P35548 130-214 R199I): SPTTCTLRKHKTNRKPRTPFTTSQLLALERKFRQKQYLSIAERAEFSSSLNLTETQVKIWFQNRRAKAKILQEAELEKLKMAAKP
Chain of HESX1 (Homo sapiens, UniProt Q9UBX0 95-180, R165K) (Q9UBX0 95-180 R165K): as the sequence (Q9UBX0 95-180 R109Q) above, with Q15R, R71K counted along it
Chain of HESX1 (Homo sapiens, UniProt Q9UBX0 95-180) (Q9UBX0 95-180): as the sequence (Q9UBX0 95-180 R109Q) above, with Q15R counted along it

CTAATTGA
binding signal (HESX1 [1]): 13.2 upbm affinity estimate (log intensity, higher = more binding, comparable within an allelic series)
binding signal (SHOX [2]): 12.6 upbm affinity estimate (log intensity, higher = more binding, comparable within an allelic series)
binding signal (ALX4): 13.5 upbm affinity estimate (log intensity, higher = more binding, comparable within an allelic series)
binding signal (HESX1 [3]): 13.2 upbm affinity estimate (log intensity, higher = more binding, comparable within an allelic series)
binding signal (MSX2): 12.8 upbm affinity estimate (log intensity, higher = more binding, comparable within an allelic series)
binding signal (ALX1 [4]): 11.9 upbm affinity estimate (log intensity, higher = more binding, comparable within an allelic series)
binding signal (ALX3 [5]): 8.21 upbm affinity estimate (log intensity, higher = more binding, comparable within an allelic series)
binding signal (SHOX [6]): 9.97 upbm affinity estimate (log intensity, higher = more binding, comparable within an allelic series)
binding signal (ALX1 [7]): 11.5 upbm affinity estimate (log intensity, higher = more binding, comparable within an allelic series)
binding signal (ALX3 [8]): 12.7 upbm affinity estimate (log intensity, higher = more binding, comparable within an allelic series)
binding signal (PROP1 [9]): 11.8 upbm affinity estimate (log intensity, higher = more binding, comparable within an allelic series)
binding signal (HESX1 [10]): 9.83 upbm affinity estimate (log intensity, higher = more binding, comparable within an allelic series)
binding signal (PROP1 [11]): 12.1 upbm affinity estimate (log intensity, higher = more binding, comparable within an allelic series)
binding signal (ALX3 [12]): 10.8 upbm affinity estimate (log intensity, higher = more binding, comparable within an allelic series)
binding signal (HESX1 [13]): 11.8 upbm affinity estimate (log intensity, higher = more binding, comparable within an allelic series)
binding signal (ALX3 [14]): 10.2 upbm affinity estimate (log intensity, higher = more binding, comparable within an allelic series)
binding signal (PROP1 [15]): 7.7 upbm affinity estimate (log intensity, higher = more binding, comparable within an allelic series)
binding signal (HESX1 [16]): 7.77 upbm affinity estimate (log intensity, higher = more binding, comparable within an allelic series)
binding signal (ALX1 [17]): 12.8 upbm affinity estimate (log intensity, higher = more binding, comparable within an allelic series)
binding signal (ALX3 [18]): 8.38 upbm affinity estimate (log intensity, higher = more binding, comparable within an allelic series)

ATCAATTA
binding signal (HESX1 [1]): 13.5 upbm affinity estimate (log intensity, higher = more binding, comparable within an allelic series)
binding signal (SHOX [2]): 12.6 upbm affinity estimate (log intensity, higher = more binding, comparable within an allelic series)
binding signal (ALX4): 13.7 upbm affinity estimate (log intensity, higher = more binding, comparable within an allelic series)
binding signal (HESX1 [3]): 13.4 upbm affinity estimate (log intensity, higher = more binding, comparable within an allelic series)
binding signal (MSX2): 13.1 upbm affinity estimate (log intensity, higher = more binding, comparable within an allelic series)
binding signal (ALX1 [4]): 12 upbm affinity estimate (log intensity, higher = more binding, comparable within an allelic series)
binding signal (ALX3 [5]): 8.5 upbm affinity estimate (log intensity, higher = more binding, comparable within an allelic series)
binding signal (SHOX [6]): 10.1 upbm affinity estimate (log intensity, higher = more binding, comparable within an allelic series)
binding signal (ALX1 [7]): 11.8 upbm affinity estimate (log intensity, higher = more binding, comparable within an allelic series)
binding signal (ALX3 [8]): 12.7 upbm affinity estimate (log intensity, higher = more binding, comparable within an allelic series)
binding signal (PROP1 [9]): 11.8 upbm affinity estimate (log intensity, higher = more binding, comparable within an allelic series)
binding signal (HESX1 [10]): 10.2 upbm affinity estimate (log intensity, higher = more binding, comparable within an allelic series)
binding signal (PROP1 [11]): 12.2 upbm affinity estimate (log intensity, higher = more binding, comparable within an allelic series)
binding signal (ALX3 [12]): 10.9 upbm affinity estimate (log intensity, higher = more binding, comparable within an allelic series)
binding signal (HESX1 [13]): 12.1 upbm affinity estimate (log intensity, higher = more binding, comparable within an allelic series)
binding signal (ALX3 [14]): 10.4 upbm affinity estimate (log intensity, higher = more binding, comparable within an allelic series)
binding signal (PROP1 [15]): 7.84 upbm affinity estimate (log intensity, higher = more binding, comparable within an allelic series)
binding signal (HESX1 [16]): 8.22 upbm affinity estimate (log intensity, higher = more binding, comparable within an allelic series)
binding signal (ALX1 [17]): 12.8 upbm affinity estimate (log intensity, higher = more binding, comparable within an allelic series)
binding signal (ALX3 [18]): 8.66 upbm affinity estimate (log intensity, higher = more binding, comparable within an allelic series)

AACAATTA
binding signal (HESX1 [1]): 12 upbm affinity estimate (log intensity, higher = more binding, comparable within an allelic series)
binding signal (SHOX [2]): 11.5 upbm affinity estimate (log intensity, higher = more binding, comparable within an allelic series)
binding signal (ALX4): 12.8 upbm affinity estimate (log intensity, higher = more binding, comparable within an allelic series)
binding signal (HESX1 [3]): 12.2 upbm affinity estimate (log intensity, higher = more binding, comparable within an allelic series)
binding signal (MSX2): 12.8 upbm affinity estimate (log intensity, higher = more binding, comparable within an allelic series)
binding signal (ALX3 [5]): 8.48 upbm affinity estimate (log intensity, higher = more binding, comparable within an allelic series)
binding signal (SHOX [6]): 9.19 upbm affinity estimate (log intensity, higher = more binding, comparable within an allelic series)
binding signal (ALX3 [8]): 12.2 upbm affinity estimate (log intensity, higher = more binding, comparable within an allelic series)
binding signal (PROP1 [9]): 11.1 upbm affinity estimate (log intensity, higher = more binding, comparable within an allelic series)
binding signal (HESX1 [10]): 8.73 upbm affinity estimate (log intensity, higher = more binding, comparable within an allelic series)
binding signal (PROP1 [11]): 11.2 upbm affinity estimate (log intensity, higher = more binding, comparable within an allelic series)
binding signal (ALX3 [12]): 10.3 upbm affinity estimate (log intensity, higher = more binding, comparable within an allelic series)
binding signal (HESX1 [13]): 10.6 upbm affinity estimate (log intensity, higher = more binding, comparable within an allelic series)
binding signal (ALX3 [14]): 9.75 upbm affinity estimate (log intensity, higher = more binding, comparable within an allelic series)
binding signal (PROP1 [15]): 7.78 upbm affinity estimate (log intensity, higher = more binding, comparable within an allelic series)
binding signal (HESX1 [16]): 7.66 upbm affinity estimate (log intensity, higher = more binding, comparable within an allelic series)
binding signal (ALX3 [18]): 8.6 upbm affinity estimate (log intensity, higher = more binding, comparable within an allelic series)

CTAATTAG
binding signal (HESX1 [1]): 14 upbm affinity estimate (log intensity, higher = more binding, comparable within an allelic series)
binding signal (SHOX [2]): 13.6 upbm affinity estimate (log intensity, higher = more binding, comparable within an allelic series)
binding signal (ALX4): 14.6 upbm affinity estimate (log intensity, higher = more binding, comparable within an allelic series)
binding signal (HESX1 [3]): 13.7 upbm affinity estimate (log intensity, higher = more binding, comparable within an allelic series)
binding signal (MSX2): 13.6 upbm affinity estimate (log intensity, higher = more binding, comparable within an allelic series)
binding signal (ALX1 [4]): 12.5 upbm affinity estimate (log intensity, higher = more binding, comparable within an allelic series)
binding signal (ALX3 [5]): 8.69 upbm affinity estimate (log intensity, higher = more binding, comparable within an allelic series)
binding signal (SHOX [6]): 11.1 upbm affinity estimate (log intensity, higher = more binding, comparable within an allelic series)
binding signal (ALX1 [7]): 12.1 upbm affinity estimate (log intensity, higher = more binding, comparable within an allelic series)
binding signal (ALX3 [8]): 13 upbm affinity estimate (log intensity, higher = more binding, comparable within an allelic series)
binding signal (PROP1 [9]): 12.4 upbm affinity estimate (log intensity, higher = more binding, comparable within an allelic series)
binding signal (HESX1 [10]): 10.9 upbm affinity estimate (log intensity, higher = more binding, comparable within an allelic series)
binding signal (PROP1 [11]): 12.6 upbm affinity estimate (log intensity, higher = more binding, comparable within an allelic series)
binding signal (ALX3 [12]): 11.6 upbm affinity estimate (log intensity, higher = more binding, comparable within an allelic series)
binding signal (HESX1 [13]): 12.5 upbm affinity estimate (log intensity, higher = more binding, comparable within an allelic series)
binding signal (ALX3 [14]): 11.3 upbm affinity estimate (log intensity, higher = more binding, comparable within an allelic series)
binding signal (PROP1 [15]): 8.3 upbm affinity estimate (log intensity, higher = more binding, comparable within an allelic series)
binding signal (HESX1 [16]): 8.53 upbm affinity estimate (log intensity, higher = more binding, comparable within an allelic series)
binding signal (ALX1 [17]): 13.2 upbm affinity estimate (log intensity, higher = more binding, comparable within an allelic series)
binding signal (ALX3 [18]): 8.81 upbm affinity estimate (log intensity, higher = more binding, comparable within an allelic series)
